Hits are enriched below; roughly 6.7% of the tested compounds scored in any of these assays.
T cruzi growth-1 – T. cruzi proliferation inhibition; inhibition, % at 8.34 µM; T. cruzi beta-gal in NIH3T3, GalScreen luminescence, 90 h; 77,000 compounds, 5.9% hits;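 active = mean inhibition above about 93%, with at least 55% of replicates each passing it, limit read from the data, passing the limit was not always enough; inconclusive = only one of those two conditions holds; inactive = neither condition holds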
C diff HTS – inhibitors of Clostridium difficile growth | Clostridium difficile clinical isolate growth, OD600, 24 h; active compounds read low | growth activity, negative = inhibition, % at 16 µg/mL (by protocol) | 86,000 compounds, 0.25% hits;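 active = mean growth activity at or below -80% and every replicate also at or below -80%; inconclusive = mean at or below -80% but some replicate above -80%; inactive = mean growth activity above -80%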
Pf Dd2 inh – inhibitors of Plasmodium falciparum Dd2 growth; 94,000 compounds, 2.3% hits; P. falciparum Dd2 growth, SYBR Green, 72 h; active compounds read low; activity change, % at 10 µM; in the data active = activity change below about -80%; inconclusive = no clear call, values can overlap the other calls
T cruzi growth-2 – inhibitors of T. cruzi proliferation; shares compounds with T cruzi growth-1; T. cruzi beta-gal in NIH3T3, GalScreen luminescence, 90 h; inhibition, % at 8.35 µM; 5,600 compounds, 72% hits; AID 651739;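 active = mean replicate inhibition above about 95% and at least 55% of replicates individually reaching it, limit read from the data; inconclusive = only one of the two criteria is met; inactive = neither criterion is met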
T cruzi growth-3 – Trypanosoma cruzi proliferation inhibition. shares compounds with T cruzi growth-1. 5,600 compounds, 21% hits. AID 651740. inhibition, % at 2.09 µM. T. cruzi beta-gal in NIH3T3, GalScreen luminescence, 90 h;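 active = mean inhibition above about 95%, with at least 55% of replicates also reaching it, limit read from the data; inconclusive = meets just one of the two conditions; inactive = meets neither condition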
3T3 cytotox – NIH/3T3 (mouse) viability loss; 5,600 compounds, 14% hits; NIH/3T3 viability, CellTiter-Glo ATP luminescence, 90 h; cytotoxicity (signal decrease), % at 8.35 µM; shares compounds with T cruzi growth-1;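 active = mean signal decrease across replicates above about 35% based on untreated-well scatter, with enough replicates individually passing, limit read from the data; inconclusive = no rule stated though some were filed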
NIH3T3 tox 2 – NIH/3T3 (mouse) viability loss | AID 651744 | 5,600 compounds, 56% hits | NIH/3T3 viability, CellTiter-Glo ATP luminescence, 90 h | shares compounds with T cruzi growth-1 | inhibition, % at 24.9 µM;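 active = mean loss of cell viability signal at or above a set limit, and enough replicates individually reaching it; inconclusive = meets only the mean limit or only the replicate share; inactive = meets neither condition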
A number is an active result; – = inactive; ? = inconclusive; · = not tested or not shown.

SMILES | T cruzi growth-1 | C diff HTS | Pf Dd2 inh | T cruzi growth-2 | T cruzi growth-3 | 3T3 cytotox | NIH3T3 tox 2
O=C(Nc1ccccc1)N1CCCCN2[C@@H](CO)[C@H](c3ccc(C4=CCCCC4)cc3)[C@@H]2C1 | ? | – | – | – | – | 116 | 105
C[C@H](CO)N1C[C@H](C)[C@H](CN(C)S(=O)(=O)c2cccc(F)c2)Oc2cc(Br)ccc2S1(=O)=O | 116.7 | – | – | 105.6 | – | – | 48.5
C[C@H]1CN([C@@H](C)CO)C(=O)Cc2cc(NC(=O)Nc3ccccc3)ccc2O[C@H]1CN(C)C(=O)Nc1ccc(C(F)(F)F)cc1 | – | – | – | · | · | · | ·
CO[C@H]1CN(C)C(=O)c2cc(NC(=O)Nc3c(C)noc3C)ccc2OC[C@@H](C)N(CCC(F)(F)F)C[C@@H]1C | – | · | – | · | · | · | ·
CO[C@H]1CN(C)C(=O)c2ccc(NC(=O)NC(C)C)cc2OC[C@@H](C)N(CCC(F)(F)F)C[C@H]1C | – | · | – | · | · | · | ·
C[C@@H]1CCCCO[C@H](CN(C)S(=O)(=O)c2ccc(Cl)cc2)[C@@H](C)CN([C@H](C)CO)C(=O)c2cc(NC(=O)C3CCCCC3)ccc2O1 | – | – | – | · | · | · | ·
CN(C)C(=O)c1ccc(-c2ccc3c(c2)[C@H]2[C@H](CCN2C(=O)c2ccccn2)[C@H](CO)N3C)cc1 | – | – | – | · | · | · | ·
COc1ccc(NC(=O)N(C)C[C@H]2Oc3ccc(NC(=O)Nc4c(C)noc4C)cc3C(=O)N([C@@H](C)CO)C[C@@H]2C)cc1 | – | – | – | · | · | · | ·
C[C@H](CO)N1C[C@H](C)[C@@H](CN(C)Cc2ccccc2)OCCCC[C@H](C)Oc2ccc(NS(=O)(=O)c3ccc(Cl)cc3)cc2C1=O | – | – | – | · | · | · | ·
CC(C)NC(=O)Nc1ccc2c(c1)CC(=O)N([C@H](C)CO)C[C@H](C)[C@@H](CN(C)Cc1ccc(Oc3ccccc3)cc1)O2 | – | – | – | · | · | · | ·
C[C@@H]1CN([C@@H](C)CO)S(=O)(=O)c2ccc(C#Cc3ccccc3F)cc2O[C@H]1CN(C)C(=O)Cc1ccccc1 | 120 | – | – | 102 | 110 | 56 | 92
CC=Cc1ccc2n(c1=O)C[C@H]1[C@H](CO)[C@@H](C(=O)NCC(F)(F)F)[C@@H]2N1C(=O)C1CCCC1 (mixture of isomers) | · | – | – | · | · | · | ·
Cc1ccc(S(=O)(=O)Nc2ccc3c(c2)C(=O)N([C@H](C)CO)C[C@H](C)[C@H](CN(C)C(=O)Nc2ccc(F)cc2)OCCCC[C@@H](C)O3)cc1 | – | · | – | · | · | · | ·
CC(C)NC(=O)N1CCCCN2[C@H](C1)[C@@H](c1ccc(C#CC3CC3)cc1)[C@@H]2CO | – | – | – | · | · | · | ·
C[C@@H]1CN([C@H](C)CO)S(=O)(=O)c2ccc(C#CCC3CCCC3)cc2O[C@@H]1CN(C)C(=O)CN(C)C | – | – | – | · | · | · | ·
Cc1ccc(S(=O)(=O)N[C@@H]2CC[C@@H](CCNC(=O)c3ccc4c(c3)OCO4)O[C@@H]2CO)cc1 | – | – | – | · | · | · | ·
O=C(C[C@H]1CC[C@H]2[C@@H](COC[C@H](O)CN2C(=O)Nc2ccc(F)cc2)O1)NC1Cc2ccccc2C1 | – | · | – | · | · | · | ·
C[C@H](CO)N1C[C@H](C)[C@H](CN(C)S(=O)(=O)c2ccc(F)cc2)Oc2ccc(NC(=O)c3ccncc3)cc2CC1=O | – | – | – | · | · | · | ·
CCC(=O)N[C@H]1CC[C@H](CC(=O)NCc2ccc(OC)cc2)O[C@H]1CO | – | – | – | · | · | · | ·
C[C@H]1CN([C@@H](C)CO)S(=O)(=O)c2ccc(C#CCN(C)C)cc2O[C@@H]1CN(C)Cc1ccccc1F | 110 | – | – | 107 | – | – | 105
COc1ccc(NC(=O)N(C)C[C@@H]2Oc3ccc(NS(=O)(=O)c4cn(C)cn4)cc3C(=O)N([C@@H](C)CO)C[C@@H]2C)cc1 | – | – | – | · | · | · | ·
C[C@H](CO)N1C[C@H](C)[C@H](CN(C)C(=O)Nc2ccccc2)Oc2ccc(NC(=O)Cc3ccccc3)cc2CC1=O | – | – | – | · | · | · | ·
COc1ccc(S(=O)(=O)N(C)C[C@@H]2Oc3ncc(-c4ccc(F)cc4)cc3C(=O)N([C@H](C)CO)C[C@@H]2C)cc1 | – | – | – | · | · | · | ·
C[C@@H]1CCCCO[C@@H](CN(C)S(=O)(=O)c2ccc(Cl)cc2)[C@H](C)CN([C@@H](C)CO)C(=O)c2cc(NC(=O)C3CCCCC3)ccc2O1 | 106 | – | – | 105 | – | – | 42
N#C[C@H]1[C@H](c2ccc(-c3cccc(F)c3)cc2)[C@H](CO)N1C(=O)NC1CCCC1 | – | – | – | · | · | · | ·
SMILES | T cruzi growth-1 | C diff HTS | Pf Dd2 inh | T cruzi growth-2 | T cruzi growth-3 | 3T3 cytotox | NIH3T3 tox 2
N#Cc1cccc(-c2ccc([C@@H]3[C@@H](CO)N4CCCCN(C(=O)Nc5cccc(F)c5)C[C@H]34)cc2)c1 | 115 | – | – | 105 | – | – | 104
C[C@@H]1CN([C@H](C)CO)C(=O)c2cc(NC(=O)Nc3ccc(C(F)(F)F)cc3)ccc2O[C@@H](C)CCCCO[C@H]1CN(C)C | – | – | – | · | · | · | ·
C[C@H](CO)N1C[C@H](C)[C@H](CN(C)Cc2ccc(C(F)(F)F)cc2)Oc2c(NC(=O)c3ccc(-c4nccs4)cc3)cccc2C1=O | ? | · | – | 108 | – | – | –
N#C[C@@H]1[C@@H](c2ccc(C#CC3CCCC3)cc2)[C@H](CO)N1S(=O)(=O)c1ccccc1 | 97.4 | – | – | 95.2 | 106.9 | – | 104.5
O=C(NC1CCCC1)[C@H]1[C@H](CO)[C@H]2Cn3c(ccc(-c4ccccc4)c3=O)[C@@H]1N2CC1CC1 | · | – | – | · | · | · | ·
Cc1ccc(S(=O)(=O)N[C@@H]2CC[C@@H](CC(=O)N3CCC(Cc4ccccc4)CC3)O[C@@H]2CO)cc1 | 111.1 | – | – | 109.5 | – | – | 34.7
COCC(=O)N(C)C[C@H]1Oc2cc(-c3ccccc3F)ccc2S(=O)(=O)N([C@H](C)CO)C[C@H]1C | · | – | – | · | · | · | ·
CCC(=O)N1[C@@H]2Cn3c(cccc3=O)[C@H]1[C@@H](C(=O)NC1CCCC1)[C@@H]2CO | · | – | – | · | · | · | ·
C[C@H]1CN([C@@H](C)CO)C(=O)c2cccc(N(C)C)c2O[C@@H]1CN(C)Cc1ccc(Cl)c(Cl)c1 | 100.3 | – | – | 108.2 | – | – | 103.4
COc1ccc(C#Cc2ccc3c(c2)[C@@H]2[C@@H](CCN2C(=O)c2ccccc2F)[C@H](CO)N3C)cc1 | ? | · | – | 110.6 | ? | – | 54.2
C[C@H](CO)N1C[C@H](C)[C@H](CN(C)Cc2ccc(-c3ccccc3)cc2)Oc2cc(C#C[C@@H](C)O)ccc2S1(=O)=O | 102.6 | – | – | 96.0 | 114.9 | 52.2 | 102.3
O=C(Nc1ccccc1F)N1CCCCN2[C@H](CO)[C@H](c3ccc(C4=CCCC4)cc3)[C@@H]2C1 | 110 | – | – | 109 | – | – | –
